# Experiments:
# Assay in all cases: DAPPL (digital affinity profiling via proximity ligation, sequencing); 10 mM Tris-HCl pH 7.5, 50 mM NaCl, 1 mM DTT, 4% glycerol, room temperature, 30 min; GST-TFs on glutathione beads, 16-mer random dsDNA library, 0.1% formaldehyde crosslink after washing; high values mean tight binding
# FLI1 = molecular target: T1, FLI1 (Homo sapiens, UniProt Q01543 1-452); conditions: protein: recombinant; tags: N-terminal GST; dsDNA, one strand shown
# T1 sequence: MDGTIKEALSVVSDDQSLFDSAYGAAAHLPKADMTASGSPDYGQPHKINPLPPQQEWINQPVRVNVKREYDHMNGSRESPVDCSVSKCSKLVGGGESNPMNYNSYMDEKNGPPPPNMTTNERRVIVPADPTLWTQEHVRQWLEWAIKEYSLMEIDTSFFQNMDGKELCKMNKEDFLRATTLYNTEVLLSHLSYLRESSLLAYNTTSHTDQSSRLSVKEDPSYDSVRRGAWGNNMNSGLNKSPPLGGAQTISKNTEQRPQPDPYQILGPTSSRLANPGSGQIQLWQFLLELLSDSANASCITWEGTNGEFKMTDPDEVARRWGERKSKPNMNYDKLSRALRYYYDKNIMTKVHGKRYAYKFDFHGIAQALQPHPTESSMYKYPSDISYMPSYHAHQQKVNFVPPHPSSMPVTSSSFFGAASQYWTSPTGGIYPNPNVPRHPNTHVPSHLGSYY
# Outline: (§1)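 A tag-only sample was pooled with DNA-barcoded human transcription factors that had been expressed in yeast as GST fusions and captured on glutathione beads. The pools were incubated for 30 min at room temperature with 200 nmole of a random double-stranded 16-mer DNA library in Tris/NaCl/DTT/glycerol buffer, then washed, crosslinked with 0.1% formaldehyde, proximity-ligated (BsaI/T4 ligase, 1 h, 37 °C), PCR-amplified and sequenced on an Illumina NextSeq500. Binding signal is each hexamer's read frequency for a factor divided by its frequency for the tag-only sample.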
# ELK1 = molecular target: T2, ELK1 (Homo sapiens, UniProt P19419 1-428); conditions: protein: recombinant; tags: N-terminal GST; dsDNA, one strand shown
# T2 sequence: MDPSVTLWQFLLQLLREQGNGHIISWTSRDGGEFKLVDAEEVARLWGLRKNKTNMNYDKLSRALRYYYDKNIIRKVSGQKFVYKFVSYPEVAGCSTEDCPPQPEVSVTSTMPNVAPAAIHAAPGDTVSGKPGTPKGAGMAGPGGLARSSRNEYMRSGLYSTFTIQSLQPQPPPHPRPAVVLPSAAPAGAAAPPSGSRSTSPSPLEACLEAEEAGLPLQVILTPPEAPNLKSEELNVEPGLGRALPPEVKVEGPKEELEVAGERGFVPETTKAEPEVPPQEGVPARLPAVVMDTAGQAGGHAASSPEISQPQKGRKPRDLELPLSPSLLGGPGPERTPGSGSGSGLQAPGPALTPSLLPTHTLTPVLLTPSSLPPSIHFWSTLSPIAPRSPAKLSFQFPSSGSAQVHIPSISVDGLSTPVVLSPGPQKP
# Outline: as §1
# GABPA = molecular target: T3, GABPA (Homo sapiens, UniProt Q06546 1-454); conditions: protein: recombinant; tags: N-terminal GST; dsDNA, one strand shown
# T3 sequence: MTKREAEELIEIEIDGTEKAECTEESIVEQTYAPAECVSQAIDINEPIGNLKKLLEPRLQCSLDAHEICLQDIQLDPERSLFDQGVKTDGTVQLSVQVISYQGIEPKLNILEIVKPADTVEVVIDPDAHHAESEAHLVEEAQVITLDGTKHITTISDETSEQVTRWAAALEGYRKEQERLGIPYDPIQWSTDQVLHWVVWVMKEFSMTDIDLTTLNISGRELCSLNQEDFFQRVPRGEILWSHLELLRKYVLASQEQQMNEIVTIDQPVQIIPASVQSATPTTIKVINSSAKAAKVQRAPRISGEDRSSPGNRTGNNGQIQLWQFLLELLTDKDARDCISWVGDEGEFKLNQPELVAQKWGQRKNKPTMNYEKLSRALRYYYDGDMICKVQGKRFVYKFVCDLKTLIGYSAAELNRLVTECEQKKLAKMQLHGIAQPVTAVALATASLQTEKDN
# Outline: as §1
# ERG = molecular target: T4, ERG (Homo sapiens, UniProt P11308 1-479); conditions: protein: recombinant; tags: N-terminal GST; dsDNA, one strand shown
# T4 sequence: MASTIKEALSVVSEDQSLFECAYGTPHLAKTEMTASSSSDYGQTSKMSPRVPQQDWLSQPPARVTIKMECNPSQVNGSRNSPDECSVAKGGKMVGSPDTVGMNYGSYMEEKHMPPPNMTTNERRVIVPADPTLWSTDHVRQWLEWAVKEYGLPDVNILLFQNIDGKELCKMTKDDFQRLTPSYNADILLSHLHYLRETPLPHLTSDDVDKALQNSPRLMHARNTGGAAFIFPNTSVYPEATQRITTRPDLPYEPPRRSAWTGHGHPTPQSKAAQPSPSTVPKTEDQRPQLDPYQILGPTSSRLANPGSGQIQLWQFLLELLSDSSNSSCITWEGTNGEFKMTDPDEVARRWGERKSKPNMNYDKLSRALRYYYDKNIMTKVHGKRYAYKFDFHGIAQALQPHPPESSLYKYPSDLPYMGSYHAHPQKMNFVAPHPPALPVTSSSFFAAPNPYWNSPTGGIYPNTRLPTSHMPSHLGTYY
# Outline: as §1
# ELF1 = ELF1 (Homo sapiens, UniProt P32519 1-619); conditions: protein: recombinant; tags: N-terminal GST; dsDNA, one strand shown
# Outline: as §1
# EHF = molecular target: T5, EHF (Homo sapiens, UniProt Q9NZC4 1-300); conditions: protein: recombinant; tags: N-terminal GST; dsDNA, one strand shown
# T5 sequence: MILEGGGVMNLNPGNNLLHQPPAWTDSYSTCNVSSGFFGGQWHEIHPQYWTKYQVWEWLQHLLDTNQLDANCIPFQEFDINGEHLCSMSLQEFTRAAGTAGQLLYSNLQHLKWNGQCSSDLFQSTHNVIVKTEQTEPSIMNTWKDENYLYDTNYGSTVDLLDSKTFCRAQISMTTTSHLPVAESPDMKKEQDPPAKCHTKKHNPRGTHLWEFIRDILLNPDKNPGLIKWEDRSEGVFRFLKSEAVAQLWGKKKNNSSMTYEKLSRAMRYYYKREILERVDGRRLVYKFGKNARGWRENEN
# Outline: as §1
# SPI1 = SPI1 (Homo sapiens, UniProt P17947 1-270); conditions: protein: recombinant; tags: N-terminal GST; dsDNA, one strand shown
# Outline: as §1
# SPIB = SPIB (Homo sapiens, UniProt Q01892 1-262); conditions: protein: recombinant; tags: N-terminal GST; dsDNA, one strand shown
# Outline: as §1
# ELK3 = molecular target: T6, ELK3 (Homo sapiens, UniProt P41970 1-407); conditions: protein: recombinant; tags: N-terminal GST; dsDNA, one strand shown
# T6 sequence: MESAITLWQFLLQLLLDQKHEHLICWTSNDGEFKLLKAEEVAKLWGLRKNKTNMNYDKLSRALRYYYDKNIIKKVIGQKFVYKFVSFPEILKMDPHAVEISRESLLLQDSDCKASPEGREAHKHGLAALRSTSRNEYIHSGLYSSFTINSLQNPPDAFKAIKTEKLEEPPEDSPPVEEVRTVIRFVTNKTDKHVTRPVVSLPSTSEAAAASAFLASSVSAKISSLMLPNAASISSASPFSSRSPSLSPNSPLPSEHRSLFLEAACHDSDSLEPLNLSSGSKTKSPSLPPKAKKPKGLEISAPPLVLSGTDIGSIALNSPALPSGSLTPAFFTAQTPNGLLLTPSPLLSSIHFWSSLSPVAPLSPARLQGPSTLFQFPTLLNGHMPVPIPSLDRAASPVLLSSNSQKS
# Outline: as §1
# FEV = molecular target: T7, FEV (Homo sapiens, UniProt Q99581 1-238); conditions: protein: recombinant; tags: N-terminal GST; dsDNA, one strand shown
# T7 sequence: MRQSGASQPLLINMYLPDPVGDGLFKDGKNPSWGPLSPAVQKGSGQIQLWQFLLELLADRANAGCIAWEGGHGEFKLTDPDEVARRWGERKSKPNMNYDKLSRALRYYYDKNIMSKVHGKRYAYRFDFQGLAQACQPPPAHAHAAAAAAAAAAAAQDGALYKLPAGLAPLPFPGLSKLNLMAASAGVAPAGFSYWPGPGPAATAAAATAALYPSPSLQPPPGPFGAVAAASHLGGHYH
# Outline: as §1
# ETV5 = ETV5 (Homo sapiens, UniProt P41161 1-510); conditions: protein: recombinant; tags: N-terminal GST; dsDNA, one strand shown
# Outline: as §1
# HSF1 = HSF1 (Homo sapiens, UniProt Q00613 1-529); conditions: protein: recombinant; tags: N-terminal GST; chain copies: 3; dsDNA, one strand shown
# Outline: as §1
# SPIC = molecular target: T8, SPIC (Homo sapiens, UniProt Q8N5J4 1-248); conditions: protein: recombinant; tags: N-terminal GST; dsDNA, one strand shown
# T8 sequence: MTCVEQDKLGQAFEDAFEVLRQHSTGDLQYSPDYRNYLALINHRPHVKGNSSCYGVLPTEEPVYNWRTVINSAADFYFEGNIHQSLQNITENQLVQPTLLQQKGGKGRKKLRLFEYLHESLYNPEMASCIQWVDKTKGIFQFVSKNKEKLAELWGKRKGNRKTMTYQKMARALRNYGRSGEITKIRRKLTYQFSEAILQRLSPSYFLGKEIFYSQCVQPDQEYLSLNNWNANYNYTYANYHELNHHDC
# Outline: as §1
# ELF4 = ELF4 (Homo sapiens, UniProt Q99607 1-663); conditions: protein: recombinant; tags: N-terminal GST; dsDNA, one strand shown
# Outline: as §1
# ELK4 = molecular target: T9, ELK4 (Homo sapiens, UniProt P28324-2 1-405); conditions: protein: recombinant; tags: N-terminal GST; dsDNA, one strand shown
# T9 sequence: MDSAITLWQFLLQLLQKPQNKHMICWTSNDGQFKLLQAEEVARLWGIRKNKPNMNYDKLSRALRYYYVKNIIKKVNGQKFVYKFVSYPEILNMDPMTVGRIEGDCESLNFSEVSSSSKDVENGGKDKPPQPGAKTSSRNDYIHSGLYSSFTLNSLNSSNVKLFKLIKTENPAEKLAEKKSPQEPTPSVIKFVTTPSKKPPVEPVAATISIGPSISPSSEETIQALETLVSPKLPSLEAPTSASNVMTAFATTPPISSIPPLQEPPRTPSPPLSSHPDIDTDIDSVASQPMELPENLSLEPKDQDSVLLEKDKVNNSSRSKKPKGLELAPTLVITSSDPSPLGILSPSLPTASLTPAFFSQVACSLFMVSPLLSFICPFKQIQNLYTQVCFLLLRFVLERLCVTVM
# Outline: as §1
# ETV2 = molecular target: T10, ETV2 (Homo sapiens, UniProt O00321 1-342); conditions: protein: recombinant; tags: N-terminal GST; dsDNA, one strand shown
# T10 sequence: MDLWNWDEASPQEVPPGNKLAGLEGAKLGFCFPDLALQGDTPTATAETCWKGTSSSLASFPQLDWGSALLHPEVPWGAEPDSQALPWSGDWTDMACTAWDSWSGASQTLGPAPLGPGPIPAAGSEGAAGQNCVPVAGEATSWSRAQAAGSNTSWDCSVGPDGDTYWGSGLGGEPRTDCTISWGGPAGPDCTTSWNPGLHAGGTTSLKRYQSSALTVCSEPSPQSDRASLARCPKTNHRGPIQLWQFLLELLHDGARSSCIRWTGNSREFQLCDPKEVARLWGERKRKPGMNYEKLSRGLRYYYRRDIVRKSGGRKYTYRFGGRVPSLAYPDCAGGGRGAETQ
# Outline: as §1
# ELF3 = molecular target: T11, ELF3 (Homo sapiens, UniProt P78545 1-371); conditions: protein: recombinant; tags: N-terminal GST; dsDNA, one strand shown
# T11 sequence: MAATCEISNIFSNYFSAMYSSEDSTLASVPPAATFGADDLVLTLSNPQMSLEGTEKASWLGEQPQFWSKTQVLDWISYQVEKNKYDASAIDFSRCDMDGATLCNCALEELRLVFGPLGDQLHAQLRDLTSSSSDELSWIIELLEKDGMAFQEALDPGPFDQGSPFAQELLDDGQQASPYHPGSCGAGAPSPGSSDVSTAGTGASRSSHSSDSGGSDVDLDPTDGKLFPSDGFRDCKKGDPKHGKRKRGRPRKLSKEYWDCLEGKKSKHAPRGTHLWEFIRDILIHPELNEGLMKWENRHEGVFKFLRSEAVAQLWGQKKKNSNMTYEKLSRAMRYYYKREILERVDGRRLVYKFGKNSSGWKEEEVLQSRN
# Outline: as §1
# ETV1 = ETV1 (Homo sapiens, UniProt P50549 1-477); conditions: protein: recombinant; tags: N-terminal GST; dsDNA, one strand shown
# Outline: as §1
# ETV5, sequence (P41161 whole entry): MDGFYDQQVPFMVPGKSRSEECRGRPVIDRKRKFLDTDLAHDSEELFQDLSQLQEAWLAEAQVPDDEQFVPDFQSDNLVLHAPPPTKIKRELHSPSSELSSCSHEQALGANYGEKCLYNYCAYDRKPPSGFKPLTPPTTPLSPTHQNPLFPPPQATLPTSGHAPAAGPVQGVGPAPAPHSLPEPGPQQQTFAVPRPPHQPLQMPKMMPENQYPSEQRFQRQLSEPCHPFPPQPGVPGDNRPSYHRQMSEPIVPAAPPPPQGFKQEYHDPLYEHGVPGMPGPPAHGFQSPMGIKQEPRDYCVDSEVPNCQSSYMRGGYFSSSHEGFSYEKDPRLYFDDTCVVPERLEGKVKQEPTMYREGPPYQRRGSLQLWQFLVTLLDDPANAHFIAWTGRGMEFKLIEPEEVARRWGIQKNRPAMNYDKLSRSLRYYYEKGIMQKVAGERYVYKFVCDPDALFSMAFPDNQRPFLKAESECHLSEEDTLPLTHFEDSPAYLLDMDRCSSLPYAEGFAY
# ETV1, sequence (P50549 whole entry): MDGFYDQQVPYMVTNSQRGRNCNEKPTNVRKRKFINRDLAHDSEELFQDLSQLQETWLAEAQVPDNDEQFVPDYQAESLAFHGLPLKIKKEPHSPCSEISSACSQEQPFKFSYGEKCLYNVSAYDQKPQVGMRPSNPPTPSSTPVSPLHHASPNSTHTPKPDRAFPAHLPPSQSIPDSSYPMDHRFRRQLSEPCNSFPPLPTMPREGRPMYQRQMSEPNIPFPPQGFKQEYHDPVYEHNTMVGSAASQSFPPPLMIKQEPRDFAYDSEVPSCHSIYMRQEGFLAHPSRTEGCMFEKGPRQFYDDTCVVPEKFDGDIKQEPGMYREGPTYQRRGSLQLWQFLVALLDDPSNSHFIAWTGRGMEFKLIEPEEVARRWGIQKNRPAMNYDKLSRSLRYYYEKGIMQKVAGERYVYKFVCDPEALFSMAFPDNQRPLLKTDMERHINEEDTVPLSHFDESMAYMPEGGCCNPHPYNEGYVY
# ELF1, sequence (P32519 whole entry): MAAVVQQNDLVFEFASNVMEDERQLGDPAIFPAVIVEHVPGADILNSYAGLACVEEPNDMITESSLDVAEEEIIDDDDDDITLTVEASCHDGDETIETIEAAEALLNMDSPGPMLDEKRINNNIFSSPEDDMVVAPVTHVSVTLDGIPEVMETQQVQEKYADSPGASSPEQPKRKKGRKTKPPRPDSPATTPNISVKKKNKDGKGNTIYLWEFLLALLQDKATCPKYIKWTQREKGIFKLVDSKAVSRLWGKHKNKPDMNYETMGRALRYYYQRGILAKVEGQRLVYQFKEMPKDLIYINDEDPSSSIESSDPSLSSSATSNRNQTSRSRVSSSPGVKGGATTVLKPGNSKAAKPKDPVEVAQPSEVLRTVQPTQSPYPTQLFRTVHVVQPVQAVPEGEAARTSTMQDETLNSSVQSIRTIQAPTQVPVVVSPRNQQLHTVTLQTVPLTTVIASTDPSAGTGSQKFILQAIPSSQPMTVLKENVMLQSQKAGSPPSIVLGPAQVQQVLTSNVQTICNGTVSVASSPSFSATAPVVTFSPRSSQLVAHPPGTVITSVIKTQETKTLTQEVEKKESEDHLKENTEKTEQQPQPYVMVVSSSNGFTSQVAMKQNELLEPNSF
# ELF4, sequence (Q99607 whole entry): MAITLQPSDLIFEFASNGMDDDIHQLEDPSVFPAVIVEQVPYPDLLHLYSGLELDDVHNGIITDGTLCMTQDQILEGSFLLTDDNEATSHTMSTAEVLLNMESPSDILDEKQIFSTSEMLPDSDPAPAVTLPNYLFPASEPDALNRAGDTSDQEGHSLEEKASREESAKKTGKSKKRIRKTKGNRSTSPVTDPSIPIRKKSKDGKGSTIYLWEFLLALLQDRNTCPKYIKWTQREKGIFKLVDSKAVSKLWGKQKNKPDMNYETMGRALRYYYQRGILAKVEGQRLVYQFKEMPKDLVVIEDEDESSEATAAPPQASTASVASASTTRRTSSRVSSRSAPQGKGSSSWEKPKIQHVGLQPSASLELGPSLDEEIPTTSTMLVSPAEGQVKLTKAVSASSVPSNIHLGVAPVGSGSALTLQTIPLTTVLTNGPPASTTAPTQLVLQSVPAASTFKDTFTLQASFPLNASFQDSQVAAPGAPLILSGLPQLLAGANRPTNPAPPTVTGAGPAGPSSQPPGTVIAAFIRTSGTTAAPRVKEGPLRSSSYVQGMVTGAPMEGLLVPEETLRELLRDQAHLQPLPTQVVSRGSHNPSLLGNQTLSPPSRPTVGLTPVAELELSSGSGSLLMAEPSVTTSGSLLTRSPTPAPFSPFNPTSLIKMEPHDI
# SPIB, sequence (Q01892 whole entry): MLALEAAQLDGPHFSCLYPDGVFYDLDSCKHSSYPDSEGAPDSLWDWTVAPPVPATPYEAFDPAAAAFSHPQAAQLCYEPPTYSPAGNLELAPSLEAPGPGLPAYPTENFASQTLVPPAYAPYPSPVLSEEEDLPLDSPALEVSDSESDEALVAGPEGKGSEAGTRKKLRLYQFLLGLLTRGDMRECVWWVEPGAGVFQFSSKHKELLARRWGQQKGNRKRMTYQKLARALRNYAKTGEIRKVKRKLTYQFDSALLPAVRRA
# HSF1, sequence (Q00613 whole entry): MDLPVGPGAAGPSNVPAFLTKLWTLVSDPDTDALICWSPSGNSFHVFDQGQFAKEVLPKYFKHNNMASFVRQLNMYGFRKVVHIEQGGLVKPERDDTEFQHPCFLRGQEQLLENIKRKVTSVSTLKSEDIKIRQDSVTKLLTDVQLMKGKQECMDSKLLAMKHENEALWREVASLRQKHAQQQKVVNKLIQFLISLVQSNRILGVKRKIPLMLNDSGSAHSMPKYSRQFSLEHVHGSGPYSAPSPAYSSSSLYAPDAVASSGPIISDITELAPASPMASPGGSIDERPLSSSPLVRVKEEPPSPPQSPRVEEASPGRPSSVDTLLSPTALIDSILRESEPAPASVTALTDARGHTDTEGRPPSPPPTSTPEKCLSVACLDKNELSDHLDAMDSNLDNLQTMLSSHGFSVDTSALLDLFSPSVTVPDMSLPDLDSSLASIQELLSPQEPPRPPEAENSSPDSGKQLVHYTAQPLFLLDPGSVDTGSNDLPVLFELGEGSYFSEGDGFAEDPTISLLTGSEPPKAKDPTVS
sequence,measurement,setting,value
CGCGTC,binding signal,FLI1,"1.33 fold enrichment (6-mer frequency, TF over GST control)"
same,binding signal,ELK1,"1.24 fold enrichment (6-mer frequency, TF over GST control)"
same,binding signal,GABPA,"1.26 fold enrichment (6-mer frequency, TF over GST control)"
same,binding signal,ERG,"1.27 fold enrichment (6-mer frequency, TF over GST control)"
same,binding signal,ELF1,"1.28 fold enrichment (6-mer frequency, TF over GST control)"
same,binding signal,EHF,"1.25 fold enrichment (6-mer frequency, TF over GST control)"
same,binding signal,SPI1,"1.27 fold enrichment (6-mer frequency, TF over GST control)"
same,binding signal,SPIB,"1.32 fold enrichment (6-mer frequency, TF over GST control)"
same,binding signal,ELK3,"1.08 fold enrichment (6-mer frequency, TF over GST control)"
same,binding signal,FEV,"1.2 fold enrichment (6-mer frequency, TF over GST control)"
same,binding signal,ETV5,"1.06 fold enrichment (6-mer frequency, TF over GST control)"
same,binding signal,HSF1,"1.02 fold enrichment (6-mer frequency, TF over GST control)"
same,binding signal,SPIC,"1.39 fold enrichment (6-mer frequency, TF over GST control)"
same,binding signal,ELF4,"1.19 fold enrichment (6-mer frequency, TF over GST control)"
same,binding signal,ELK4,"1.48 fold enrichment (6-mer frequency, TF over GST control)"
same,binding signal,ETV2,"1.35 fold enrichment (6-mer frequency, TF over GST control)"
same,binding signal,ELF3,"1.44 fold enrichment (6-mer frequency, TF over GST control)"
same,binding signal,ETV1,"1.22 fold enrichment (6-mer frequency, TF over GST control)"

# — publication PMC7862700, “An all-to-all approach to the identification of sequence-specific readers for epigenetic DNA modifications on cytosine”
